Reference: PubChem BioAssay (Tox21)
Results filed as inconclusive are left out. Where a call stands in place of a potency, no number is given. Active and inactive are the calls of the source. Calls come from the whole dose curve.

The molecules below were run against Retinoic acid receptor RXR-alpha (Homo sapiens) (UniProt P19793) (assay: qHTS assay to identify small molecule agonists of the RXR signaling pathway (AID 1159527; note: nearly all actives have a fitted effect of over 35% in size)). Settings: HEK293T RXRa-UAS-bla, beta-lactamase ratio, 16 h; series mostly up to 76.8 µM.
Sequence of Retinoic acid receptor RXR-alpha (Homo sapiens) (P19793 whole entry, looked up): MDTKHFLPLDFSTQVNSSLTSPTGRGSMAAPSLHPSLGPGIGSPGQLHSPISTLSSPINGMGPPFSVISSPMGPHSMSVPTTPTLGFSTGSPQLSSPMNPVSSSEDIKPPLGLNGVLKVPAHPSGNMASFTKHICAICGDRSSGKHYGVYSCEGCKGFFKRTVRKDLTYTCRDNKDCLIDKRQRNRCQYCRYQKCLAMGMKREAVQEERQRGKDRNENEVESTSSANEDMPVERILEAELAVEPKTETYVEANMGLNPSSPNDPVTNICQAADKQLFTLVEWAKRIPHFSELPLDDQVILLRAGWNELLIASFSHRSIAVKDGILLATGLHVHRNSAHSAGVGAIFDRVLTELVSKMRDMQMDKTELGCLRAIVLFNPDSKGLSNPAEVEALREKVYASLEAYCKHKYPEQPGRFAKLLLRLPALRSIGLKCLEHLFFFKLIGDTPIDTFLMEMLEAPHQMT
Source text: U.S. Tox21 Program National Center for Advancing Translational Sciences [NCATS] NIH Chemical Genomics Center [NCGC] U.S. Environmental Protection Agency [EPA] National Institutes of Environmental Health Sciences [NIEHS] National Toxicology Program [NTP] U.S. Food and Drug Administration [FDA] Tox21 Assay Overview: The Retinoid X receptor (RXR), a nuclear hormone receptor expressed in liver, spleen, placenta, epidermis, central nervous system. These receptors are able to form homo and heterodimers with other nuclear receptors and due to this heterodimerizing ability, RXR functions as master regulators producing diverse physiological effects. Three subtypes of RXR exist; alpha, beta and gamma. Retinoid X receptor alpha (RXR-alpha) has potential roles in metabolic signaling pathways, skin alopecia, dermal cysts, cardiac development, insulin sensitization etc. Therefore screening environmental chemicals on RXR-alpha signaling can be used for the studies focused on such therapeutic applications. For quantification of RXR-alpha ligands signaling, GeneBLAzer RXR alpha-UAS-bla HEK 293T (Life Technologies, Carlsbad, CA) cells containing a beta-lactamase reporter-gene under control of Retinoid X receptor-alpha response element were used to screen Tox21 10K library.
Tox21 Assay Protocol Summary: RXR-alpha HEK 293T cells were dispensed at 2,000 cells/6 uL of assay medium containing 2% charcoal-stripped FBS using a Multidrop Combi (ThermoFisher Scientific, Waltham, MA) dispenser. The assay was performed in black wall/clear-bottom 1536-well plates (Greiner Bio-One North America Inc. Monroe, NC). 9-cis retinoic acid was used as a positive control in the agonist mode screen. After the assay plates were incubated at 37 C and 5% CO2 for 5 hr, 23 nL of compounds dissolved in DMSO, positive controls or DMSO only were transferred to the assay plate by a Pintool station (Kalypsys, San Diego, CA). The assay plates were incubated at 37 C and 5% CO2 for 16 hr. One uL of LiveBLAzer B/G FRET substrate (Life Technologies) was added using a Flying Reagent Dispenser (Aurora Discovery, San Diego, CA) and the plates were incubated at room temperature for 2 hr. Fluorescence intensity (405 nm excitation, 460/530 nm emission) was measured using an Envision plate reader (PerkinElmer, Shelton, CT).
Potency is the fitted concentration of half-maximal effect.

| Structure (SMILES) | Potency | activation |
| --- | --- | --- |
| CC(=O)N[C@@H](CC(C)C)C(=O)O | inactive |  |
| CCCCCOc1ccc(C2SC(=O)NC2=O)cc1OCC (stereo not given) | 5.35 µM (active) |  |
| CCC/C=C/CO | inactive |  |
| Cc1cc(NS(=O)(=O)c2ccc(N)cc2)nc(C)n1 | inactive |  |
| CC1(C)C(=O)N(Cl)C(=O)N1Br | inactive |  |
| CCOc1ccc2nc(N)sc2c1 | inactive |  |
| CCCNC(C)(C)COC(=O)c1ccccc1 | inactive |  |
| CCN(CC)CCNC(=O)COc1ccc(Cl)cc1 | inactive |  |
| CC(C)(C)c1cccc(O)c1 | inactive |  |
| NC/C=C/C(=O)O | inactive |  |
| Cc1ccc([N+](=O)[O-])cc1Cl | inactive |  |
| CC(C)OC(C)C | inactive |  |
| CN(C)Cc1ccccc1 | inactive |  |
| CC(C)c1ccccc1 | inactive |  |
| Oc1ccccc1F | inactive |  |
| CC(C)CCCCCCc1ccc(OCCOCCO)cc1 | inactive |  |
| NS(=O)(=O)c1cc(-c2nn[nH]n2)c(NCc2cccs2)cc1Cl | inactive |  |
| CCCCC(=O)O[C@]1(C(=O)CO)[C@H](C)C[C@H]2[C@@H]3CCC4=CC(=O)C=C[C@]4(C)[C@@]3(F)[C@@H](O)C[C@@]21C | inactive |  |
| N#CSCC(=O)O | inactive |  |
| CC1=CC(=O)CC(C)(C)C1=O | inactive |  |

| Structure (SMILES) | Potency | activation |
| --- | --- | --- |
| CC(C)C[C@H](NC(=O)OCC1c2ccccc2-c2ccccc21)C(=O)O | inactive |  |
| Nc1cccc(S(=O)(=O)O)c1 | inactive |  |
| O=C1CCCc2ccccc21 | 6.99 µM (active) |  |
| Cc1cc2nc(N)sc2cc1C | inactive |  |
| CCCCC(CC)COC(=O)COc1cc(Cl)c(Cl)cc1Cl (stereo not given) | inactive |  |
| CN1[C@@H]2CC[C@H]1CC(OC(=O)c1c[nH]c3ccccc13)C2 (stereo not given in full) | inactive |  |
| CC(=O)N(CC(O)CN(C(C)=O)c1c(I)c(C(=O)NCC(O)CO)c(I)c(C(=O)NCC(O)CO)c1I)c1c(I)c(C(=O)NCC(O)CO)c(I)c(C(=O)NCC(O)CO)c1I (stereo not given) | inactive |  |
| CC(C)(C)C1CCCCC1=O (stereo not given) | inactive |  |
| Cc1cn([C@@H]2O[C@H](CO)[C@@H](O)[C@@H]2F)c(=O)[nH]c1=O | inactive |  |
| CCCc1c2oc(C(=O)O)cc(=O)c2cc2c(=O)cc(C(=O)O)n(CC)c12 | inactive |  |
| NCCCN1CCN(CCCN)CC1 | inactive |  |
| CCOc1ccc(NC(N)=O)cc1 | inactive |  |
| NC1=NCC2c3ccccc3Cc3ccccc3N12 (stereo not given) | inactive |  |
| CCOc1ccc(OCC)c(Cl)c1 | inactive |  |
| CN(C)CC[C@@H](c1ccc(Cl)cc1)c1ccccn1 | inactive |  |
| COC(=O)c1ccc2cc(C(=O)OC)ccc2c1 |  | 0.118% [at 15.8 µM] (inactive) |
| CCCCCCCOC(=O)CCC | inactive |  |
| COc1ccc(Nc2ccc(OC)cc2)cc1 | inactive |  |
| NNS(=O)(=O)c1ccc(Oc2ccc(S(=O)(=O)NN)cc2)cc1 | inactive |  |
| CC(C)(CO)[C@@H](O)C(=O)NCCC(=O)O | inactive |  |
